Compound activity deposited in PubChem by National Center for Advancing Translational Sciences (NCATS).
Compounds with a hit are over-represented: about 4% of the library has one in this group of screens.
D1 potentiator: potentiators of human D1 dopamine receptor. HEK293 TREx D1 cells, calcium flux, dopamine EC20 potentiation. potentiation, % at 10 µM. 360,000 compounds, 0.036% hits. P21728; in the data active means potentiation above about 30%; further: 0% is about no effect
Target sequence (P21728 whole entry, looked up): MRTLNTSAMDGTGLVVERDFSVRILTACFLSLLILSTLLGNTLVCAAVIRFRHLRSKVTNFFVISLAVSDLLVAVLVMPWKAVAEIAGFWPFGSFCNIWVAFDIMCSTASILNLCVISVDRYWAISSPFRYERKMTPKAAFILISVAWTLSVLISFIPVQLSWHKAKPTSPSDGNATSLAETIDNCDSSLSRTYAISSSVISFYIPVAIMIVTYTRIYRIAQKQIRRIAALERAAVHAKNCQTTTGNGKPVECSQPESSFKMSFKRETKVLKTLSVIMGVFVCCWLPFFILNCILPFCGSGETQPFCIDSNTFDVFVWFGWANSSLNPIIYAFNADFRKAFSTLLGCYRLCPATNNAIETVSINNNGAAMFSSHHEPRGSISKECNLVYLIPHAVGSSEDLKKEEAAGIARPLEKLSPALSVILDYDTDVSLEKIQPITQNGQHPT
TRHR PAM: allosterically enhances the human TRH receptor | 360,000 compounds, 0.66% hits | TRHR cells, fluo-8 calcium fluorescence, EC20 TRH enhancement | AID 493056 | P34981 | enhancement, % at 2 µM; in the data active means enhancement above about 30%; further: 0% is about no effect
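TRHR-expressing cells loaded with fluo-8 calcium dye were read kinetically (ex 480/em 530) during compound addition, then stimulated with an EC20 of TRH (10 nM final). Enhancement of the Gq-mediated intracellular calcium response was scored.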
D1 agonist: human D1 receptor agonism; 360,000 compounds, 1% hits; HEK293 T-REx D1 cells, calcium flux, agonist mode; activation, % at 2 µM; further: 0% is about no effect
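Inducible HEK293 T-REx D1 cells, force-coupled to calcium signalling, were plated at 4000 cells/well with tetracycline and held overnight at 30 C. After no-wash calcium dye loading, compound-evoked calcium rise over 180 s flagged agonists.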
D1 antagonist: human D1 dopamine receptor antagonism; P21728; HEK293 TREx D1 cells, calcium flux, dopamine EC80; stronger effect = lower value; activity change, negative = inhibition, % at 10 µM; 360,000 compounds, 3.2% hits; AID 504652; in the data active means activity change below about -30%; further: on the % scale 0 is the no-effect control and ±100 the full control effect
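Inducible Hek293 Trex D1 cells (tetracycline, overnight, 30 C). Calcium dye 30–90 min RT. Antagonist mode: EC80 dopamine added after 180 s compound read.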
TRHR ag: agonists of human TRH receptor. 360,000 compounds, 0.18% hits. AID 493084. TRHR cells, calcium flux fluo-8, FDSS agonist mode. activation, % at 2 µM; further: 0% is about no effect
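Fluo-8-loaded TRHR cells; 10 s baseline, compound added, kinetic Ca2+ fluorescence read 1/s, agonist mode.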
GRP78 ERSR act: ER stress response induction in glioma; U87-MG GRP78 promoter luciferase reporter, 16 h; Potency, µM, without a hit: top-dose activation, usual class: activators; 420,000 compounds, 0.02% hits; AID 602332; active means well fitted activation curve with a large enough effect; inconclusive means small, poorly fitted or top-dose-only effect; inactive means no such curve, though single readings can be large or run the other way; further: potency means the concentration at half of the fitted maximal effect; series mostly up to about 76 µM; % of control where 0% means no effect; nearly all actives have a fitted effect of over 35% in size
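Stably transfected U87-MG human glioma cells carrying a GRP78-based luminescent sensor were seeded at 1000 cells/well, pin-dosed with compounds and incubated 16 h. Luciferase reagent was then added, and end-point luminescence was read after 10 min at room temperature.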
* = called active by the depositor; u = inconclusive; x = no result given; ! = not confirmed by another sample. Unless noted, no stated cut-off is given here; in the data, active means activation above about 30%; inactive means the rest.

SMILES	D1 potentiator	TRHR PAM	D1 agonist	D1 antagonist	TRHR ag	GRP78 ERSR act
CC(=O)OC[C@H]1O[C@H](CCO/N=C(\C)CCN2CCCc3nc(C)c(C)cc32)C=C[C@@H]1OC(C)=O	-11	5	-2	-11	2	x
CCOc1ccc(CN(C(=O)c2cccs2)C2CCS(=O)(=O)C2)cc1 (configuration not stated)	-8	3	2	-43*	-1	-2%
O=C(Cn1c(-c2cccs2)cc2cc(F)ccc21)NCCCN1CCN(c2ccc(F)cc2)CC1	0	8	-2	-35*	0	-3%
Cc1nc(SC2CC(=O)N(c3ccccc3)C2=O)n[nH]1 (configuration not stated)	-2	3	2	-8	0	-6%
CC1CN(S(=O)(=O)Cc2ccccc2)CC(C)O1 (configuration not stated)	0	2	1	-9	0	-2%
CCc1ccc(C(C)NC(=O)c2ccc3c(c2)OCO3)cc1 (configuration not stated)	0	2	6	-42*	0	-1%
O=C1CN(C(=O)c2ccc(Br)o2)C(c2ccc(F)cc2)c2cc(F)ccc2N1 (configuration not stated)	2	-2	-1	-10	0	-4%
CC(NC(=O)c1ccc2c(c1)OCO2)c1ccccc1 (configuration not stated)	-7	20	4	-6	0	-3%
COc1ccccc1CN1CCC(CNS(=O)(=O)c2cc(-c3cc(C)no3)ccc2C)CC1	-7	3	40*	-10	2	0%
O=C1C2C(C(=O)N1/N=C/c1cc(Br)cc([N+](=O)[O-])c1O)C1C=CC2C12CC2 (configuration not stated)	1	-2	5	-31*	0	-1%
CN(Cc1n[nH]c(=S)n1C)S(=O)(=O)c1ccccc1	-1	0	-1	-2	0	-2%
COCCCNc1ccnc2c(Cl)cccc12	-1	37*	7	2	1	0%
Cc1cccc(-n2cc(-c3ccccc3)c3c(N4CCC(C)CC4)ncnc32)c1	14	-4	-1	-7	0	-1%
CCCn1c(=O)c(C(=O)OCC)c(O)c2cc(Br)ccc21	11	32*	-3	2	0	-1%
Cn1c2c(c(=O)n(C)c1=O)C(c1ccccc1OC(F)F)C1=C(CCCC1=O)N2 (configuration not stated)	-4	-1	10	-36*	0	0%
Cn1nc(CC(=O)Nc2ccc3c(c2)OCCO3)c2ccccc2c1=O	-5	-6	14	-22	0	-2%
CC1(C)NC(=O)N(CC(O)COc2ccccc2C(=O)N2CCCCC2)C1=O (configuration not stated)	-2	-2	2	-30*	0	-6%
CC1CCCCC1NS(=O)(=O)c1ccc(S(=O)(=O)N2CCN(CCC#N)CC2)cc1 (configuration not stated)	-9	-9	5	-35*	1	-3%
CCOC(=O)c1cc2n(c1/N=C/N(C)C)-c1ccccc1C2=O	-5	-2	90*	-10	85*	-1%
CCc1ccc(S(=O)(=O)NCCc2csc(C)n2)s1	-1	-4	1	-37*	0	-7%
Cc1cc(-c2csc(NC(=O)C3=COCCO3)n2)c(C)n1C	-4	0	0	-12	0	2%
Cc1cccc(N2C(=O)CN=C2Nc2nc(C)cc(C)n2)c1	-3	-2	-2	-32*	-1	0%
CC(C)Cn1c(Cc2ccccc2)n[nH]c1=S	-2	-5	33*	-35*	0	-4%
COc1ccc(N2CCN(C(=O)CCCNC(=O)Cn3cnc4sc(C)c(C)c4c3=O)CC2)cc1	6	-4	1	-42*	-1	-2%
Cc1cc(C)nc(SCc2nnc(SCC(=O)Nc3c(C)cccc3C)o2)n1	-2	-6	3	-1	0	-4%
SMILES	D1 potentiator	TRHR PAM	D1 agonist	D1 antagonist	TRHR ag	GRP78 ERSR act
CC(=O)N1c2ccc(S(=O)(=O)NCCC(=O)NC3CCCCCC3)cc2CC1C (configuration not stated)	7	3	2	6	1	-4%
COc1ccccc1N(C(=O)c1ccncc1)c1nc(-c2ccc([N+](=O)[O-])cc2)cs1	-2	-1	4	-38*	-1	0%
COc1cc(NC(=O)c2nnn(Cc3ccc(SC)cc3)c2N)cc(OC)c1	x	4	12	40	1	0%
Cc1ccc2cccc(OCC(=O)Nc3ccc(N4CCOCC4)cc3)c2n1	3	5	3	-6	-1	-2%
COC(=O)c1cccc(CN2C(=O)SC(Nc3ccc(Cl)cc3)C2=O)c1 (configuration not stated)	-6	1	1	-32*	1	-1%
COc1cccc(C(=O)NCC(=O)OCC(=O)Nc2ncc(Cl)cc2Cl)c1	-1	-4	1	-4	0	-2%
Cc1cc(CN(C)C(=O)C2CCC(=O)N(CCc3ccccc3)C2)n[nH]1 (configuration not stated)	-6	12	1	-3	1	-4%
COc1ccc(Cl)cc1NC(=O)CN(C)C(=O)c1cc2c(F)cccc2s1	-14	-2	2	-10	0	-3%
CC(=O)c1cccc(NC(=O)Nc2ccccc2)c1	-4	-5	10	-1	1	3%
C=CCn1c(SCCCC)nc(O)cc1=O	4	-1	79*	-15	9	-2%
Cc1cc(O)ccc1Nc1nc(-c2cccs2)cs1	1	10	0	-4	-1	-8%
CCC(=O)Nc1sc2c(c1C(=O)Nc1ccc(Br)cc1)CCCCC2	-3	1	4	-31*	6	-3%
COc1ccc(NC(=O)c2ccc3c(c2)N(Cc2cccc(Cl)c2)C(=O)c2ccccc2S3(=O)=O)cc1Cl	-2	-2	6	-10	0	-1%
O=S(=O)(c1ccc(Cl)cc1)N1CCN(c2nc(-c3ccc(Cl)cc3)nc3ccccc23)CC1	2	-1	0	-36*	-1	-3%
COc1ccc(NC(=S)Nc2cc(-c3ccccc3)[nH]n2)cc1Cl	-3	-5	2	-79*	0	1%
CCOc1ccc(NS(=O)(=O)c2ccc3[nH]cc(C(=O)NCc4ccccc4)c(=O)c3c2)cc1	-3	-4	6	-2	0	-4%
CC(=O)c1cccc(OCC(=O)Nc2cc(Cl)ccc2-n2cncn2)c1	4	10	5	3	0	-4%
CC(=O)Nc1ccc(C(=O)/C=C/c2ccco2)cc1	-5	-3	3	-77*	0	3%
COc1ccc(C2=NCCn3nc4ccccc4c32)cc1	-3	1	0	-45*	0	3%
Cc1ccc(NCC(O)Cn2cnc3c2c(=O)n(C)c(=O)n3C)cc1 (configuration not stated)	-4	-1	2	7	1	-3%
COc1cc(NS(=O)(=O)c2ccc(Nc3nc(-c4cccc([N+](=O)[O-])c4)cs3)cc2)nc(OC)n1	-3	-1	1	-8	0	-3%
CC(=O)N1CCCc2cc(S(=O)(=O)N3CCCC(C(=O)NCc4ccccc4)C3)ccc21 (configuration not stated)	-2	-4	8	-30*!	0	1%
